Results reported in PubChem BioAssay (NCI).
This is part of a sample that, as a whole, favours compounds with a hit. Of some 83,000 tested, about 20% had one in any assay.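 Values shown are percent growth following 48 h exposure of cells in 96-well plates to a single concentration of compound; below 10 was considered active.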 Unmarked numbers belong to inactive results. Active and inactive are the calls of the source.

Key:
Test in all cases: NCI-60 one-dose screen, 48 h (100 = growth as untreated, 0 = no growth, -100 = all killed)
Conditions in all cases: 10 µM unless noted
HCT-15 colon = system: HCT-15 colon
HT29 colon = system: HT29 colon
SNB-75 CNS = system: SNB-75 CNS
SNB-19 CNS = system: SNB-19 CNS
U251 CNS = system: U251 CNS
PC-3 prostate = system: PC-3 prostate
SK-MEL-5 melanoma = system: SK-MEL-5 melanoma
UACC-62 melanoma = system: UACC-62 melanoma
LOX IMVI melanoma = system: LOX IMVI melanoma
SK-MEL-28 melanoma = system: SK-MEL-28 melanoma

Row | SMILES | growth (HCT-15 colon) | growth (HT29 colon) | growth (SNB-75 CNS) | growth (SNB-19 CNS) | growth (U251 CNS) | growth (PC-3 prostate) | growth (SK-MEL-5 melanoma) | growth (UACC-62 melanoma) | growth (LOX IMVI melanoma) | growth (SK-MEL-28 melanoma)
1 | COc1cc(C(=O)c2c(-c3ccccc3)oc3c(OC)cccc23)cc(OC)c1O | 13.5% | 6.79% (active) | 22.2% | 25.8% | 18.8% | 23.5% | 19.7% | 39.3% | 16.1% | 62.7%
2 | N=C(N)c1ccc(-c2ccc(-c3ccc(Cl)cc3Cl)s2)cc1F | -75.7% (active) | -29.4% (active) | 20.7% | -34.3% (active) | -52.1% (active) | -14.1% (active) | 50.8% | -54% (active) | -89.9% (active) | 83.7%
3 | C[C@H]1[C@H](C)CC[C@]2(C(=O)O)CC[C@]3(C)C(=CC[C@@H]4[C@@]5(C)C[C@@H](Cc6cn([C@@H]7O[C@H](CO)[C@@H](O)[C@H](O)[C@H]7O)nn6)[C@H](O)C(C)(C)[C@@H]5CC[C@]43C)[C@H]12 | 102% | 98.4% | 88% | 98.8% | 92.9% | 89.8% | 94.2% | 98.4% | 99% | 101%
4 | COc1cc2c(c(OC)c1OC)C(=O)N[C@@H]1[C@@H](O)[C@@H](O)[C@H](O)C[C@@H]21 | 104% | 107% | 102% | 99% | 98.9% | 96.5% | 104% | 94.1% | 97.7% | 111%
5 | COc1cc2cc(Oc3ccc(NC(=O)Nc4ccccc4)cc3)c(C)nc2cc1OCCN1CCCCC1 | 14.3% | 17% | 74.9% | 91.6% | 21.5% | 82.7% | 84.7% | 95.4% | 78.7% | 91.6%
6 | COc1ccc(Cn2cc(C(=O)N=Nc3c(O)[nH]c4c(Cl)cccc34)nn2)cc1 | 107% | 97% | 82.1% | 93.6% | 102% | 96.7% | 101% | 102% | 93.7% | 115%
7 | O=S(=O)(c1ccccc1)N1CCCN(c2nc(-c3ccccc3)nc3nc(-c4ccccc4)oc23)CC1 | 109% | 109% | 88.5% | 101% | 107% | 105% | 103% | 102% | 99.9% | 110%
8 | CCOC(=O)Nc1nc2ccc(SCC(C)C)cc2s1 | 25.5% | 9.7% (active) | 74.3% | 49.9% | 34.3% | 36.9% | 34.1% | 17.3% | 36.3% | 62.3%
9 | CCCCCCCC/C=C\CCCCCCCCOc1ccc(CC(=O)NCC[N+](C)(C)C)cc1 | 60.4% | 24.5% | 34.6% | 13.4% | 16.9% | 4.88% (active) | 87.3% | 61.3% | 83.2% | 91.7%
10 | COC(=O)/C=C1/SC(=Nc2cccc(Cl)c2)N(CCc2c[nH]c3ccc(O)cc23)C1=O | -11.6% (active) | 49.2% | 38.7% | 14.3% | 4.91% (active) | 9.39% (active) | 41.4% | 13.8% | -39.2% (active) | 17.4%
11 | O=C(Nc1ccc(F)cc1)Nc1ccccc1CNc1nc(Nc2ccc(OCCN3CCCC3)cc2)ncc1Cl | 38.8% | 6.13% (active) | -15.7% (active) | 45.8% | 20.6% | 61.7% | 44.9% | 95.2% | -57.6% (active) | -13.3% (active)
12 | O=C1/C(=C/c2ccccc2)CN(C(=O)c2cccnc2)C/C1=C\c1ccccc1 | -5.39% (active) | -34% (active) | 81.6% | 6.39% (active) | -23.8% (active) | -17.6% (active) | -39.1% (active) | -46.2% (active) | -84% (active) | -9.39% (active)
13 | CCCCSCC(=O)c1ccccc1 | 104% | 92.2% | 82.3% | 98.1% | 97.3% | 81.5% | 102% | 102% | 101% | 108%
14 | C#CCOc1ccc2ncnc(Nc3cccc(NC(=O)CCl)c3)c2c1 | 50.6% | 33.5% | 68.9% | 71.8% | 62.2% | 70% | 68.3% | 60.6% | -68.1% (active) | 90.6%
15 | CCOC(=O)c1c(NC(=O)c2ccc(C(C)(C)C)cc2)sc2cc(O)ccc12 | 70.3% | 80.6% | 104% | 111% | 96.9% | 105% | 98.1% | 101% | 87% | 99.1%
16 | CC(C)C[C@@H](C(=O)N[C@H](C(=O)OC1CCCC1)c1ccccc1)[C@H](O)C(=O)NO | 58.4% | 58% | 101% | 76.2% | 45.7% | 49.6% | 59.8% | 68.8% | 54.2% | 63.2%
17 | Brc1ccc(-c2cnc3nonc3n2)cc1 | 54.8% | 70.2% | 96% | 88.2% | 92.5% | 57.1% | 48.5% | 51.7% | 38% | 104%
18 | O=C1c2cc3c(cc2-c2c1c1ccc(Cl)cc1c(=O)n2C[C@H](O)CO)OCO3 | 4.59% (active) | 0.971% (active) | -9.59% (active) | 14.1% | 0.379% (active) | 6.95% (active) | -96.6% (active) | -62% (active) | -31.9% (active) | -6.11% (active)
19 | Cn1cc(-c2ccc3cc(-c4ccc(CC(=O)Nc5cc(C(C)(C)C)on5)cc4)cnc3c2)cn1 | 10.9% | 38.8% | 28.4% | 34.7% | 2.41% (active) | 21.1% | 26.7% | 10.8% | 30.4% | 29.1%
20 | Oc1c(CN2CCCC2)cc(COCc2ccccc2)c2cccnc12 | 11.3% | 74.4% | 44.9% | 25.5% | 1.08% (active) | 24.9% | -11.1% (active) | -19.9% (active) | 2.6% (active) | 31%
21 | COc1ccc2cc(-c3ccc(-c4ccc(C(=N)N)s4)s3)ccc2c1 | -81.6% (active) | -70.8% (active) | 21% | -26.8% (active) | -85.9% (active) | 23.1% | 95.1% | -16.3% (active) | -58.2% (active) | 109%
22 | COc1ccc(OC)c(-c2cn3nc(-c4c[nH]c5ccc(Br)cc45)sc3n2)c1 | 24.6% | 10% | 45% | 75.4% | 36.9% | 40.9% | 75.3% | 50.1% | -50.5% (active) | 59.5%
23 | COc1cc(Nc2ncccc2NC(=O)c2cn(Cc3cccc(Oc4ccccc4)c3)nn2)cc(OC)c1 | 68.7% | 88.8% | 79.9% | 79.6% | 80.2% | 66.5% | 60% | 65.5% | 75.1% | 83.3%
24 | S=c1ssnc1-c1cccs1 | 99% | 105% | 97.1% | 96.8% | 100% | 94.3% | 57.3% | 90.7% | 92.3% | 112%
25 | COc1cccc(/C=C2\COc3ccc(O)cc3C2=O)c1 | 40.6% | 37.8% | 82.4% | 65.6% | 45.1% | 76.8% | 96.6% | 63.3% | 18.7% | 108%
26 | CCCCC(=O)Nc1ncc(Cc2ccccc2Cl)s1 | 24.8% | 11% | 25.3% | 48.7% | 32% | 68.8% | 37.6% | 32.4% | 40.2% | 57.7%
27 | CC(C)c1ccc(-n2c(=S)[nH]c3sc4c(c3c2=O)CCC(=O)C4)cc1 | 45.9% | 109% | 41.6% | 26.4% | 11.8% | 7.63% (active) | 27.9% | 24.5% | 43.3% | 75.7%
